# Bioassay records: PubChem, National Center for Advancing Translational Sciences (NCATS)
# Vaccinia Venus – inhibitors of vaccinia virus (Venus reporter); Vaccinia virus Venus reporter expression, fluorescence; Potency, µM (doses to about 36.5 µM), without a hit: at the highest dose activity change, negative = inhibition, actives largely listed as inhibitors; 0.46% of 330,000 active; AID 720580; calls by dose curve; tested in A549 cells; note: potency is the fitted concentration of half-maximal effect; nearly all actives have a fitted effect of over 30% in size
# Vaccinia mCherry – vaccinia inhibition (mCherry reporter); AID 720579; Potency, µM (top dose mostly 36.5 µM), without a hit: at the highest dose activity change, negative = inhibition, most hits filed as inhibitors; Vaccinia virus mCherry reporter infection, fluorescence; 0.63% of 310,000 active; calls by dose curve; tested in A549 cells; note: potency is the fitted concentration of half-maximal effect; nearly all actives have a fitted effect of over 35% in size
# FMDV inh – blocks foot and mouth disease virus | AID 1159524 | 1.2% of 410,000 active | FMDV antiviral cell-based qHTS | Potency, µM (top dose mostly 57.9 µM), for the others: at the highest dose activity change, negative = inhibition, actives largely listed as inhibitors; calls by dose curve; tested in HEK293T cells; note: read-out not given here; potency is the fitted concentration of half-maximal effect; nearly all actives have a fitted effect of over 45% in size
# HCMV inh – blocks human cytomegalovirus replication; HFF cells, HCMV-luciferase reporter, 72 h; active compounds read low; activity change, negative = inhibition, % at 57.5 µM; 4.5% of 410,000 active; in the data active = activity change below about -60%; inconclusive = no clear call, values can overlap the other calls; inactive = above about -39%
#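 Compounds were evaluated in HFFs infected with an HCMV luciferase reporter virus (MOI 1 PFU/cell). Luciferase in lysates collected 72 h post infection served as the replication measure.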
# HCV inhibitor – HCV inhibition; AID 651820; 3.4% of 340,000 active; Huh7.5.1 HCVcc-Cre infection, luciferase reporter, 44 h; Potency, µM (series often up to 41.8 µM), without a hit: at the highest dose activity change, negative = inhibition, actives largely listed as inhibitors; active = well fitted inhibition curve with a large enough effect; inconclusive = small, poorly fitted or top-dose-only effect, or another doubt; inactive = no such curve, though single readings can be large or run the other way; note: potency is the fitted concentration of half-maximal effect
#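 Infectious HCV cell culture screen: compound-treated cells (1,000/well, pre-plated 4 h) are infected with HCVcc-Cre at roughly 0.5 moi and grown 44 h. Infection is quantified by luciferase signal after 15 min substrate incubation at room temperature.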
# The depositor's hits bear a star; i = inactive; ? = inconclusive; / = no result shown; [ ] = remark or other dose. A selection: hits, their analogues and other compounds. The true share with any hit is near 7.3%. % is set by controls: 0 for no effect and ±100 for the full control effect.
SMILES,Vaccinia Venus,Vaccinia mCherry,FMDV inh,HCMV inh,HCV inhibitor
Cc1nc(N)nc(Cl)c1Cc1ccc(Cl)cc1,-7.3%,-28.3%,-12.7%,-61.2*,15.1%
COC(=O)C1=C(C)NC(C)=C(C(=O)OC)C(N2C(=O)CCC2=O)C1 (centres undefined),/,/,/,-85.2*,/
Cc1cc(C)n(-c2nc(Nc3ccccc3C)nc(-n3nc(C)cc3C)n2)n1,/,/,/,-97.3*,/
C=CCn1c(-c2cccc(OC)c2OC)n[nH]c1=S,-8.6%,-8.9%,?,-69.6*,?
COc1cccc(N(CC(=O)NC2CCCC2)C(=O)CCC(=O)Nc2cc(C)on2)c1,-5.4%,i,0.2%,7.6,8.6%
Cc1ccc(-n2c(SCc3nc(-c4ccc(Cl)cc4)no3)nnc2-c2ccncc2)cc1,1.5%,-6.5%,?,-22.8,/
Cc1cccc2c(=O)cc(CSCC(=O)Nc3ccc(Cl)cc3)[nH]c12,-5.2%,19.4%,-27.3%,-0.8,/
CCc1ccc2c(c1)cc(CN(C(=S)Nc1cccc(C)c1)C1CC1)c1nnnn12,-16.6%,i,/,-17.8,-20.3%
COc1ccc(-c2noc(N3CCC(C(=O)Nc4ccccc4Cl)CC3)n2)cc1,-28.5%,i,?,-8.6,-4.0%
COc1ccc(CCNc2ncnc3sccc23)cc1OC,-18.2%,-13.1%,28.2µM*,-89.2*,?
Cc1ccc(N(C(=O)c2csnn2)C(C(=O)NC2CCCCC2)c2ccccn2)c(C)c1 (centres undefined),2.1%,i,18.3%,-62.0*,-5.8%
O=S(=O)(NCC1CC1)c1cc(Cl)cc(Cl)c1,-9.9%,i,37.4%,-64.9*,3.4%
CC1CCCCN1CCCNC(=O)c1ccc2c(c1)sc1nc(-c3ccc(F)cc3)cn12 (centres undefined),-28.2%,-18.9%,0.0%,/,/
O=[N+]([O-])c1ccc(NCc2ccc(Cl)cc2)c2ccncc12,1.0%,-21.6%,?,-9.3,6.31µM*
Cc1ccc(-c2nnc(Nc3cccc(O)c3)c3ccccc23)cc1S(=O)(=O)N1CCN(C)CC1,-6.0%,-23.5%,-18.4%,-29.6,/
CCOC(=O)c1ccc(NC(=O)C2C3C=CC(C3)C2C(=O)O)cc1 (centres undefined),-10.4%,/,4.5%,35.5,3.0%
Cc1ccc(-c2nnc(Nc3ccc(Br)cc3)c3ccccc23)cc1S(=O)(=O)N1CCN(C)CC1,-29.6%,?,-15.8%,-39.8,/
Cc1nc2ccn(Cc3ccco3)c(=O)c2cc1C(=O)NCc1ccccc1F,2.2%,-2.1%,-20.6%,-64.5*,/
O=C(CCl)Nc1cccc(S(=O)(=O)N2CCCCCC2)c1,?,?,25.1µM*,-97.4*,?
CC(C)c1ccc(NC(=S)N2CCN(S(=O)(=O)c3ccccc3)CC2)cc1,-15.3%,-12.3%,31.7%,-14.0,-1.2%
CCN1CCN(S(=O)(=O)c2ccc(Cl)c(C(=O)N(CC)Cc3ccccc3)c2)CC1,-11.7%,-21.9%,-15.2%,-17.5,?
CCc1cccc2c(C(=O)CCl)c[nH]c12,-17.5%,-20.4%,28.2µM*,8.7,1.9%
COc1ccc(N(CC(=O)NN=C2CCCCCCC2)S(=O)(=O)c2ccccc2)cc1,-13.5%,i,/,-64.0*,9.3%
COc1cccc(CNC(=O)CSc2nc3ccccc3nc2Cc2ccc(C)cc2)c1OC,-12.6%,-15.2%,-6.5%,-91.9*,/
Brc1ccc(-c2nnc(Cc3ccccc3)o2)cc1,/,/,86.6%,32.8,-19.4%
SMILES,Vaccinia Venus,Vaccinia mCherry,FMDV inh,HCMV inh,HCV inhibitor
COc1cc2nc(NCc3ccccc3)n3nc(-c4ccccc4)nc3c2cc1OC,-7.2%,i,-15.5%,0.8,/
COc1cc(C2C(C#N)=C(N)Oc3cc(O)ccc32)cc(OC)c1OC (centres undefined),-23.5%,-17.0%,/,-89.1*,-10.3%
CCNC(=S)N1CCN(c2ccc([N+](=O)[O-])cc2)CC1,-4.4%,i,?,7.6,-2.7%
CC1=NS(=O)(=O)NC(C)(C)C1,-4.8%,i,-8.6%,-15.5,40.1%
COc1ccc(C(=O)C(C)OC(=O)CNC(=O)c2ccco2)cc1 (centres undefined),/,/,-0.5%,11.8,12.4%
Cc1ccccc1C(=O)NC(NC(=O)c1ccccc1C)c1cccc([N+](=O)[O-])c1,-7.3%,i,4.7%,-36.2,4.0%
CCOc1ccc(C(=O)Nc2cccc(C(=O)O)c2C)cc1Cl,-8.5%,i,1.78µM*,?,-0.4%
CCOC(=O)C1(C)CCCN(C(=O)C(c2ccccc2)c2ccccc2)C1 (centres undefined),-11.9%,i,-24.9%,-27.3,/
Cc1ccc(CNC(=O)CN2C(=O)CCc3cc(S(=O)(=O)N4CCCCC4)ccc32)cc1,-15.6%,-18.2%,-15.6%,15.3,/
Cc1c(NN=C(C#N)C#N)c(=O)n(-c2ccccc2)n1C,4.8%,3.3%,14.1µM*,-29.9,?
O=C(Nc1ccccc1)c1cc(C2COCCN2C(=O)c2cccs2)on1 (centres undefined),-6.8%,-8.6%,-3.4%,-84.9*,/
CCOc1ccc(CN=C(N)N=C(N)N)cc1Cl,?,/,-0.3%,5.7,?
COc1ccc(-c2noc(N3CCN(c4cccc(C)c4C)CC3)n2)cc1OC,-11.6%,-15.2%,?,-27.4,/
O=C(OCC(=O)N1CCOCC1)c1ccc[nH]c1=O,/,/,12.9%,28.7,14.8%
COc1ccc(NC(=O)c2[nH]c(C)c(C(C)=O)c2C)cc1S(=O)(=O)Nc1ccc(Br)cc1,7.9%,1.5%,3.1%,69.2,14.1µM*
C=CCn1c(SCC(=O)N2CCCC2)nc2c([nH]c3ccccc32)c1=O,/,/,3.4%,43.2,0.1%
O=C(OCC(=O)N1CCCc2ccccc21)c1cnc(Cl)c(Cl)c1,/,/,-6.3%,-3.6,5.01µM*
CC(=O)N1CCc2c(sc3c2c(=O)n(-c2ccc(C)cc2)c(=O)n3Cc2c(F)cccc2Cl)C1,-22.5%,-28.8%,-22.2%,20.5,/
CCc1ccccc1NC(=O)c1ccc2c(c1)nnn2C1CCCC1,-13.2%,-3.0%,-7.8%,-21.7,/
CCCOc1ccc(CCCN=C(N)N)cc1Cl,?,-29.6%,?,-73.6*,8.91µM*
COc1ccccc1C(C)NC(=O)CCC(=O)N1CCN(S(=O)(=O)c2ccc(Cl)cc2)CC1 (centres undefined),-27.9%,-16.3%,35.5µM*,-32.9,?
CCOc1cc2[nH]c(=O)n(CCC(=O)N3CCN(c4ccccc4)CC3)c(=O)c2cc1OCC,-5.4%,-14.2%,-20.9%,-2.5,/
